Reference: PubChem BioAssay (Tox21)
Records with an inconclusive call do not appear. Calls of active or inactive are those of the source. Unless noted, the call rests on the fitted dose curve; in most records, active means well fitted curve in the direction sought with a large enough effect in the repeat runs; inconclusive means weak or mixed curves; inactive means no such curve, though single readings can be large; an effect the other way counts as inactive or inconclusive.

What was measured:
[1] = A CellTox Green Cytotoxicity Assay to monitor cytotoxicity in HEK293 cells - 8 hour (AID 1224884); further: nearly all actives have a fitted effect of over 35% in size
Outline: (§1)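 Fluorescence intensity, read at 0, 8, 16, 24, 32 and 40 h of compound treatment, reflected dye binding to DNA of dead HEK293 cells; compounds (23 nL, DMSO) were added 5 h after plating cells with reagent.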

[2] = qHTS RealTime-Glo MT Cell Viability Assay in HepG2 cells - 16 hour (AID 1224885); further: nearly all actives have a fitted effect of over 50% in size
Outline: (§2)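 Compound treatment began 5 h after plating HepG2 cells (600/well) with NanoLuc luciferase and prosubstrate. Plates stayed at 37 C for 40 h; luminescence was captured at six time points, 0 h through 40 h.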

[3] = qHTS RealTime-Glo MT Cell Viability Assay in HEK293 cells - 24 hour (AID 1224886); further: top concentration of the series differs between compounds; nearly all actives have a fitted effect of over 50% in size
Outline: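 Quantitative high-throughput screen of the Tox21 10K library in HEK293: cells and RealTime-Glo reagents plated together, compound added at 5 h, luminescence monitored through 40 h at 37 C.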

[4] = qHTS RealTime-Glo MT Cell Viability Assay in HEK293 cells - 8 hour (AID 1224887); further: top concentration of the series differs between compounds; nearly all actives have a fitted effect of over 50% in size
Outline: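 Viable HEK293 cells reduce a cell-permeant prosubstrate; the product diffuses out and is consumed by NanoLuc in the medium to give light. Compounds went in after a 5 h incubation and plates were read over the treatment course.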

[5] = A CellTox Green Cytotoxicity Assay to monitor cytotoxicity in HEK293 cells - 16 hour (AID 1224888); further: nearly all actives have a fitted effect of over 35% in size
Outline: as §1

[6] = qHTS RealTime-Glo MT Cell Viability Assay in HepG2 cells - 0 hour (AID 1224889); further: nearly all actives have a fitted effect of over 50% in size
Outline: as §2

[7] = A CellTox Green Cytotoxicity Assay to monitor cytotoxicity in HepG2 cells - 8 hour (AID 1224890); further: nearly all actives have a fitted effect of over 45% in size
Outline: (§3)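 Using 1536-well format, dye-containing HepG2 suspension was seeded, allowed 5 h at 37 C/5% CO2, dosed by pintool with compounds, positive and negative controls, and imaged for fluorescence across 40 h.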

[8] = qHTS assay to identify small molecule antagonists of the androgen receptor (AR) signaling pathway using the MDA cell line in the presence of 0.5 nM R1881 - cell viability counter screen (AID 1259242); further: nearly all actives have a fitted effect of over 45% in size
Outline: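 Viability of MDA-kb2 cells was multiplexed with the luciferase AR readout; after 16 hr with compounds and R1881 at 0.5 nM final, CellTiter-Fluor fluorescence was recorded.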

[9] = biological target: Androgen receptor (Homo sapiens) (UniProt P10275); test: qHTS assay to identify small molecule antagonists of the androgen receptor (AR) signaling pathway using the MDA cell line in the presence of 0.5 nM R1881 (AID 1259243); further: nearly all actives have a fitted effect of over 50% in size; further: potency means the concentration at half of the fitted maximal effect
Outline: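 Reporter cells cultured without CO2 receive test chemicals, then 0.5 nM R1881 final; after 16 hr at 37C, ONE-Glo is added and light output recorded.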

[10] = qHTS assay to identify small molecule HDAC inhibitors (AID 1259364); further: potency means the concentration at half of the fitted maximal effect;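 further: wild-type HCT-116 cells with endogenous class I/II HDAC activity; nearly all actives have a fitted effect of over 45% in size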; on activity change, negative = inhibition: top concentration of the series differs between compounds
Outline: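 Read-out: luminescence of HDAC-Glo I/II reagent, 30 min RT, reflecting class I/II deacetylase activity in whole HCT-116 cells pre-exposed 2 h to DMSO-dissolved compounds.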

[11] = qHTS assay to identify small molecule HDAC inhibitors - cell viability counter screen (AID 1259365)
Outline: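 To flag cytotoxic hits, 1,500 wild-type HCT-116 cells per well, plated the day before, receive test compounds for 2hr at 37 C before CellTiter-Glo reagent and a luminescence read.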

[12] = qHTS assay to identify small molecule agonists of the sonic hedgehog signaling (Shh) pathway - cell viability counter screen (AID 1259366); further: nearly all actives have a fitted effect of over 50% in size
Outline: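 Fluorescence from CellTiter-Fluor reports live cells in this counter screen. NIH/3T3-derived Gli1-Luc reporter cells receive test compounds for 24hr at 37C; reagent goes in at 23hr.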

[13] = qHTS assay to identify small molecule antagonists of the sonic hedgehog signaling (Shh) pathway - cell viability counter screen (AID 1259367); further: nearly all actives have a fitted effect of over 55% in size
Outline: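 Seed 3T3 Gli1-Luc cells at 2,000 per well; incubate 4 hr; add compound in DMSO, then conditioned medium; incubate at 37C with 5% CO2; add CellTiter-Fluor after 23 hr; read fluorescence 1 hr later.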

[14] = qHTS assay to identify small molecule agonists of the sonic hedgehog signaling (Shh) pathway (AID 1259368; calls by dose curve;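 further: NIH/3T3-derived 3T3Gli1-Luc cells carrying a stable Gli1-driven firefly luciferase reporter; series mostly up to about 92 µM; nearly all actives have a fitted effect of over 15% in size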)
Outline: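 A Gli1 transcriptional response element controlled firefly luciferase in 3T3Gli1-Luc cells. Compounds and a positive control were added 4 hr after plating, and cells were incubated a further 24 hr at 37 C before luminescence detection.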

[15] = qHTS assay to identify small molecule antagonists of the sonic hedgehog signaling (Shh) pathway (AID 1259369; calls by dose curve; further: nearly all actives have a fitted effect of over 45% in size)
Outline: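 For antagonist detection, the reporter line received test compounds together with conditioned medium, incubated 24hr at 37 C, 5% CO2, then luminescence was recorded following 30min room-temperature luciferase reagent incubation.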

[16] = A CellTox Green Cytotoxicity Assay to monitor cytotoxicity in HepG2 cells - 32 hour (AID 1224883); further: nearly all actives have a fitted effect of over 50% in size
Outline: as §3

[17] = qHTS assay to identify small molecule antagonists of the estrogen receptor alpha (ER-alpha) signaling pathway using the BG1 cell line in the presence of 0.1 nM 17-beta-estradiol - cell viability counter screen (AID 1259241); further: nearly all actives have a fitted effect of over 40% in size
Outline: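 CellTiter-Fluor read (30 min, 37C) on ER-alpha/ERE-luc VM7Luc4E2 cells; 22 hr compound treatment; agonist 0.1 nM E2 final; same-well multiplex.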

[18] = biological target: Estrogen receptor (Homo sapiens) (UniProt P03372); test: qHTS assay to identify small molecule antagonists of the estrogen receptor alpha (ER-alpha) signaling pathway using the BG1 cell line in the presence of 0.1 nM 17-beta-estradiol (AID 1259244); further: nearly all actives have a fitted effect of over 50% in size
Outline: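 Estradiol at 0.1 nM (final) stimulates the endogenous ER-alpha of VM7Luc4E2 cells carrying an ERE-driven luciferase; compounds are co-incubated 22 h at 37C and luciferase output quantified by luminescence.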

[19] = biological target: Estrogen receptor beta (Homo sapiens) (UniProt Q92731); test: qHTS assay to identify small molecule agonists of the estrogen receptor beta (ER-beta) signaling pathway (AID 1259377; active means well fitted activation curve with a large enough effect in the signal ratio in the repeat runs, not every such curve was filed as active; the % refers to the signal ratio)
Outline: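 Screening used GripTite ER-beta-UAS-bla cells held in 2% charcoal-stripped FBS medium. After overnight (16 hr) compound incubation at 37C, beta-lactamase activity was detected with a FRET substrate by fluorescence.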

[20] = qHTS assay to identify small molecule phospholipidosis (PLD) inducers (AID 1259344; active means well fitted curve in the direction sought with a large enough effect; an effect the other way counts as inactive or inconclusive)
Outline: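 Quantitative HTS in HepG2: compound plus LipidTOX Red dye for 24 h, paraformaldehyde fixation with Hoechst 33342, widefield high-content imaging; amiodarone as positive and DMSO as negative control.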
On the % scale 0 is the no-effect control and ±100 the full control effect.

Chain of Androgen receptor (Homo sapiens) (P10275 whole entry, looked up): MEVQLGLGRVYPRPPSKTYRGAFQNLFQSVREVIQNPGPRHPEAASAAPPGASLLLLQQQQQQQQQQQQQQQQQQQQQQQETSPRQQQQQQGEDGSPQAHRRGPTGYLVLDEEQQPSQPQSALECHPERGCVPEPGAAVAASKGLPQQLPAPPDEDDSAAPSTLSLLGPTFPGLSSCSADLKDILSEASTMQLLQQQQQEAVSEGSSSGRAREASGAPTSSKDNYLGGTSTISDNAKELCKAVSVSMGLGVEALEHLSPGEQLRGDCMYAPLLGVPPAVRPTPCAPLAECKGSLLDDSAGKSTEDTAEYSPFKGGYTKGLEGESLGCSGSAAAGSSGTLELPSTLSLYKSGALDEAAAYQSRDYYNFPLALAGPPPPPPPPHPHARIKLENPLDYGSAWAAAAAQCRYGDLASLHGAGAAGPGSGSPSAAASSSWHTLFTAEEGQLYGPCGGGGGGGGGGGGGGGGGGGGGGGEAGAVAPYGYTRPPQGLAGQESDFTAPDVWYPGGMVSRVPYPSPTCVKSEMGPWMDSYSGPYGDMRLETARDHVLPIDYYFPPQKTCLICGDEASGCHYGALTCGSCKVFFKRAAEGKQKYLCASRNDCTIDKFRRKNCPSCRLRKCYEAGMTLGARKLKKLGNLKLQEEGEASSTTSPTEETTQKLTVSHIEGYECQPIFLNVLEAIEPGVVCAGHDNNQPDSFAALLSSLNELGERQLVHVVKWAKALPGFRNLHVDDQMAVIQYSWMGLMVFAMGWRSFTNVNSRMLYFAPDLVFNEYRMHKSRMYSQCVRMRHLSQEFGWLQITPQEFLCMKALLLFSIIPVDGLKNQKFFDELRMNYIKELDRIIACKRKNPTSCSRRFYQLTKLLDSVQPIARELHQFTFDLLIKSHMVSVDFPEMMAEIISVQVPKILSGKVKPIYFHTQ
Chain of Estrogen receptor beta (Homo sapiens) (Q92731 whole entry, looked up): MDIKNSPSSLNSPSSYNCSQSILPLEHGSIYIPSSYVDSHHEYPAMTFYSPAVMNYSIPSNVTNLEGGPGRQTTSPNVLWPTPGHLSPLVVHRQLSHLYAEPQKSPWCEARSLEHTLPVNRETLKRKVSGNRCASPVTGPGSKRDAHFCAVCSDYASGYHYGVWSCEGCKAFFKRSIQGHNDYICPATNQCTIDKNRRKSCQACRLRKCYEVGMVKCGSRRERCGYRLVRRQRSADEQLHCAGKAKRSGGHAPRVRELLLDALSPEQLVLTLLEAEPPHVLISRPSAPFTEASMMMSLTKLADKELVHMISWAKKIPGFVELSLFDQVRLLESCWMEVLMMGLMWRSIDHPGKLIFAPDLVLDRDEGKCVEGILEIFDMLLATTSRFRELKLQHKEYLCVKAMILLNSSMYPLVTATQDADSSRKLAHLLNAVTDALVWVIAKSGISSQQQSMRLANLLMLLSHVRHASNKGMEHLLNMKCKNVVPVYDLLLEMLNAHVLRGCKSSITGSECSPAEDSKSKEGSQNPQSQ
Chain of Estrogen receptor (Homo sapiens) (P03372 whole entry, looked up): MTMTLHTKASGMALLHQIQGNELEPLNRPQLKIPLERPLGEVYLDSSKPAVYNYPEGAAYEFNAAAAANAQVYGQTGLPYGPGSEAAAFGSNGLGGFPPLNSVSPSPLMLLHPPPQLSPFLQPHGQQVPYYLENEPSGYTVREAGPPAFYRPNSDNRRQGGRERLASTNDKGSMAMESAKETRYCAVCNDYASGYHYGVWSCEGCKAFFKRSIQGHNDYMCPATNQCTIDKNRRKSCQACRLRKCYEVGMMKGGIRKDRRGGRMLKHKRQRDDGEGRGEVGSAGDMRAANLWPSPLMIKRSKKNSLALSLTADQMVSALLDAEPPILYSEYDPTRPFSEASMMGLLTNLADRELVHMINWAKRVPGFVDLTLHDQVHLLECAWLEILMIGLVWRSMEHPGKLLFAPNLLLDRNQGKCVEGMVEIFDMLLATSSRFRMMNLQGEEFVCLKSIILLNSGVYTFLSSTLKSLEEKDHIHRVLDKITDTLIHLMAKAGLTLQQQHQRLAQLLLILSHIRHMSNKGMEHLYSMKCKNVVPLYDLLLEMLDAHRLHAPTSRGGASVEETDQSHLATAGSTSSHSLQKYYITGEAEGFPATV

BrCc1cccc(Oc2ccccc2)c1
inactive: Potency [1] | outcome [2] | Potency [3] | Potency [4] | outcome [5] | Potency [6] | outcome [7] | outcome [8] | Potency [10] | outcome [11] | Potency [12] | Potency [13] | outcome [14] | Potency [15]
active: Potency [9] 54.5 µM

CC(=O)Nc1cccc(C)c1
inactive: Potency [16] | outcome [2] | outcome [5] | Potency [6] | outcome [7] | Potency [17] | outcome [8] | Potency [10] | outcome [11] | Potency [12] | Potency [13] | Potency [15]

Cc1ccc(S(=O)(=O)O)c(C)c1
inactive: Potency [1] | outcome [2] | Potency [3] | Potency [4] | outcome [5] | Potency [6] | outcome [7] | Potency [17] | outcome [8] | Potency [18] | Potency [10] | outcome [11] | Potency [12] | outcome [14] | Potency [15]

CN1CCN(CC(=O)N2c3ccccc3C(=O)Nc3cccnc32)CC1
inactive: cytotoxicity increase [16] -13% [at 6.97 µM] | activity change, negative = cytotoxic [2] 0.498% [at 6.97 µM] | activity change, negative = cytotoxicity [3] 6.44% [at 6.97 µM] | activity change, negative = cytotoxicity [4] 17.8% [at 6.97 µM] | activity change, negative = cytotoxicity [6] 2.23% [at 6.97 µM] | cytotoxicity increase [7] -13.9% [at 6.97 µM] | activity change, negative = cytotoxicity [17] 5.03% [at 8.39 µM] | viability change, negative = cytotoxic [8] 1.29% [at 8.39 µM] | activity change, negative = inhibition [10] 0.529% [at 8.39 µM] | activity change, negative = cytotoxicity [11] 3.63% [at 8.39 µM] | viability change, negative = cytotoxic [12] 1.72% [at 8.39 µM] | viability change, negative = cytotoxic [13] 0.196% [at 8.39 µM] | activity change [14] 0.176% [at 8.39 µM] | activity change, negative = inhibition [15] 12.8% [at 8.39 µM] | activation [19] 7.01% [at 8.39 µM]

CCCCNC1CC(C)(C)NC(C)(C)C1
inactive: Potency [16] | outcome [2] | Potency [3] | outcome [5] | Potency [6] | outcome [7] | Potency [17] | outcome [8] | Potency [18] | Potency [10] | outcome [11] | Potency [12] | Potency [13] | outcome [14] | Potency [15] | Potency [19]

CC(C)C(=O)OCc1cccc(OC(=O)[C@@H]2N3C(=O)[C@@H](NC(=O)Cc4ccccc4)[C@H]3SC2(C)C)c1
inactive: Potency [16] | outcome [2] | Potency [3] | Potency [4] | outcome [5] | Potency [6] | outcome [7] | outcome [8] | Potency [9] | Potency [18] | Potency [10] | Potency [12] | Potency [13] | outcome [14] | Potency [19]

CC(=C(CCOC(=O)C(C)C)SSC(CCOC(=O)C(C)C)=C(C)N(C=O)Cc1cnc(C)nc1N)N(C=O)Cc1cnc(C)nc1N
inactive: Potency [1] | outcome [2] | Potency [3] | Potency [4] | Potency [6] | outcome [8] | outcome [20] | Potency [10] | outcome [11] | Potency [12] | Potency [13] | outcome [14] | Potency [19]

CCOCCOC(=O)/C=C/c1ccc(OC)cc1
inactive: Potency [16] | outcome [2] | Potency [3] | outcome [5] | Potency [6] | outcome [7] | Potency [17] | Potency [18] | outcome [11] | Potency [12] | Potency [13] | outcome [14] | Potency [15]
active: Potency [10] 11.9 µM

Cc1ccccc1OCC(O)CO (stereo unspecified)
inactive: Potency [16] | outcome [2] | Potency [3] | outcome [5] | Potency [6] | outcome [7] | Potency [17] | outcome [8] | outcome [20] | Potency [10] | outcome [11] | Potency [12] | outcome [14] | Potency [15] | Potency [19]

COCCOCCOCCOCCO
inactive: Potency [16] | outcome [2] | Potency [3] | outcome [5] | Potency [6] | outcome [7] | Potency [17] | Potency [9] | Potency [10] | outcome [11] | Potency [12] | Potency [13] | outcome [14] | Potency [15] | Potency [19]

CC(S)C(=O)NCC(=O)O (stereo unspecified)
inactive: Potency [16] | outcome [2] | Potency [3] | Potency [4] | Potency [6] | outcome [7] | Potency [17] | outcome [8] | Potency [9] | outcome [20] | Potency [10] | outcome [11] | Potency [12] | outcome [14] | Potency [15] | Potency [19]
